Measured values from PubChem BioAssay (Tox21).
Results filed as inconclusive are left out. Active and inactive are the calls of the source. Unless noted, calls come from the whole dose curve; as a rule, active = well fitted curve in the direction sought with a large enough effect in the repeat runs; inconclusive = weak or mixed curves; inactive = no such curve, though single readings can be large; an effect the other way counts as inactive or inconclusive. Starred links: 1 amine or outer side, 2 acyl side, 3 side chain; linkers in the order of their positions; H or OH if unused. Positions of bridges follow the written chain, without caps; N, C: chain ends. Non-standard residues stand in square brackets, D forms with d. Residues, ends and D or L forms follow the SMILES beside them. *: point of attachment. X5 = NC1=N[C@@H]([C@H](N[*:1])C(=O)[*:2])C[C@H](O)N1; ΔAla(Z-3-ureido) = NC(=O)N/C=C(\N)C(=O)O; β3hOrn = NCCC[C@H](N)CC(=O)*; Dap = NC[C@H](N)C(=O)O

Legend:
[1] = qHTS assay to identify small molecule antagonists of the thyroid receptor (TR) signaling pathway - cell viability counter screen (AID 743064); note: nearly all actives have a fitted effect of over 50% in size; note: potency is the fitted concentration of half-maximal effect
Outline: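 Same-well viability check: GH3.TRE-Luc cells stimulated with 1 nM T3 alongside test compound for 23.5 h, followed by CellTiter-Fluor fluorescence.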

[2] = qHTS assay to identify small molecule antagonists of the thyroid receptor (TR) signaling pathway (AID 743065); note: nearly all actives have a fitted effect of over 55% in size; note: potency is the fitted concentration of half-maximal effect
Outline: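 GH3.TRE-Luc rat pituitary cells carrying two TR response elements driving luciferase were plated for 4 h, given compound plus 1 nM T3 (final), and incubated 23.5 h at 37 C. ONE-Glo luminescence measured reporter inhibition; CellTiter-Fluor fluorescence tracked cytotoxicity.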

[3] = tested on: thyroid hormone receptor (rat, GH3 cells); test: qHTS assay to identify small molecule agonists of the thyroid receptor (TR) signaling pathway (AID 743066; calls by dose curve)
[4] = qHTS assay to identify small molecule antagonists of the estrogen receptor alpha (ER-alpha) signaling pathway - cell viability counter screen (AID 743074; calls by dose curve;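 note: HEK293 cells carrying ER-alpha-UAS-bla reporter stimulated with 17beta-estradiol; nearly all actives have a fitted effect of over 45% in size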)
[5] = qHTS assay to identify small molecule antagonists of the estrogen receptor alpha (ER-alpha) signaling pathway using the BG1 cell line - cell viability counter screen (AID 743081);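 note: compound given together with 17beta-estradiol as the ER stimulus; series mostly up to about 70 µM; nearly all actives have a fitted effect of over 45% in size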
Aromatase (Homo sapiens) = Aromatase (Homo sapiens) (UniProt P11511); test: qHTS assay to identify aromatase inhibitors (AID 743083); note: series mostly up to about 70 µM; nearly all actives have a fitted effect of over 55% in size
Chain of Aromatase (Homo sapiens) (P11511 whole entry, looked up): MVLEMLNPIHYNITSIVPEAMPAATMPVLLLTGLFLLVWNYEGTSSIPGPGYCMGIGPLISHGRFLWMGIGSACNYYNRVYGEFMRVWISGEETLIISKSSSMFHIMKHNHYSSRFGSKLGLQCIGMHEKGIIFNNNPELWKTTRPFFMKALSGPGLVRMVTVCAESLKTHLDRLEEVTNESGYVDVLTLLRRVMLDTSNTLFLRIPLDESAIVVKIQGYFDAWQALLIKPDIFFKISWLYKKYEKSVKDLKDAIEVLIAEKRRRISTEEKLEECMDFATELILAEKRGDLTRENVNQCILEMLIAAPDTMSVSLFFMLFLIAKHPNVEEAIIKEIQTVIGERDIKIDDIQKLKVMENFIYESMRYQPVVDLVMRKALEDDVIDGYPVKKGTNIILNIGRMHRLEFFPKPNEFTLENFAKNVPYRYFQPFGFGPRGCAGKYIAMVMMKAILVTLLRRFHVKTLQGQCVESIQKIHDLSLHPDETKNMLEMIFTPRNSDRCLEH

Measured: Potency

CCCOc1ccc2nc(NC(=O)OC)sc2c1
active: [1] 10.6 µM | [2] 2.37 µM
inactive: all other assays above

O=C(O)c1nc(=O)[nH]c(=O)[nH]1
inactive: all assays above

CCCc1nc(C(C)(C)O)c(C(=O)OCc2oc(=O)oc2C)n1Cc1ccc(-c2ccccc2-c2nn[nH]n2)cc1
inactive: all assays above

O=C1CCC(=O)N1CO
inactive: all assays above

C=C1/C(=C\C=C2/CCC[C@]3(C)[C@@H]([C@H](C)OCCC(C)(C)O)CC[C@@H]23)C[C@@H](O)C[C@@H]1O
active: [2] 37.6 µM
not listed: [5]
inactive: all other assays above

CCCCCCCCCCCCCCCCCC(=O)OC[C@@H](O)[C@H]1OC[C@H](O)[C@H]1O
inactive: all assays above

CC(=O)N[C@@H]([C@@H](O)[C@H](O)[C@H](O)CO)[C@@H](O)CC(=O)C(=O)O
inactive: all assays above

CCN(CC)CCOc1ccccc1OC
inactive: all assays above

COc1ccccc1N1CCN(CCCC(=O)c2ccc(F)cc2)CC1
not listed: [5]
inactive: all other assays above

CCN(CC)CCOCCOC(=O)C(CC)(CC)c1ccccc1
inactive: [3] | [4] | Aromatase (Homo sapiens)
active: [1] 26.6 µM | [2] 23.7 µM

CCOC(=O)[C@H](CCc1ccccc1)N[C@H]1CCCN2CCC[C@@H](C(=O)O)N2C1=O
inactive: all assays above

CS(=O)(=O)c1ccc(C2=C(c3ccccc3)C(=O)OC2)cc1
inactive: all assays above

CCCCCCCCCCCCCCCC(=O)OCCC1CCN(CCCN2c3ccccc3Sc3ccc(S(=O)(=O)N(C)C)cc32)CC1
not listed: [5]
inactive: all other assays above

CS(=O)(=O)Nc1cc2occ(NC=O)c(=O)c2cc1Oc1ccccc1
inactive: all assays above

NCCC[C@H](N)CC(=O)N[C@H]1CNC(=O)[C@H]([C@H]2C[C@H](O)NC(N)=N2)NC(=O)/C(=C/NC(N)=O)NC(=O)[C@H](CO)NC(=O)[C@H](CO)NC1=O (β3hOrn-[Dap]SS[ΔAla(Z-3-ureido)][X5]; lactam 1-C)
inactive: all assays above

c1ccc2c(c1)Sc1ccccc1N2CCN1CCCC1
active: [1] 11.9 µM | [2] 29.8 µM
inactive: [3] | [4] | Aromatase (Homo sapiens)

CCCC1C(=O)N2C(N(C)C)=Nc3ccc(C)cc3N2C1=O (centres undefined)
inactive: all assays above

COc1c(O[C@@H]2O[C@H](CO)[C@@H](O)[C@H](O)[C@H]2O)cc2c(c1OC)-c1ccc(SC)c(=O)cc1[C@@H](NC(C)=O)CC2
inactive: all assays above

O=C(NNCNNC(=O)c1ccncc1)c1ccncc1
inactive: all assays above

Cc1ccc(S(=O)(=O)NC(=O)N[C@@H](C)Cc2ccccc2)cc1
inactive: all assays above

Cn1cc(NC(=O)c2cc(NC(=O)c3cc(NC=O)cn3C)cn2C)cc1C(=O)NCCC(=N)N
inactive: all assays above

O=C(O)c1cc2ccccc2c(Cc2c(O)c(C(=O)O)cc3ccccc23)c1O
not listed: [5]
inactive: all other assays above

O=C1NC(=O)[C@H]2[C@@H]1[C@@H]1C=C[C@H]2C1
inactive: all assays above

CCCC(=O)Nc1ncnc2c1ncn2[C@@H]1O[C@@H]2COP(=O)(O)O[C@H]2[C@H]1OC(=O)CCC
inactive: all assays above

CCCCCCCCCCCC(=O)OC[C@@H](O)C1OC[C@H](O)[C@H]1O (some centres undefined)
inactive: all assays above
